The values that follow come from ChEMBL document CHEMBL3988442, “University of Dundee, Small-Polar-MMV Screening Library” (2021).

Molecules are shown by their SMILES. For part of these data: Potency and affinity values are given separately.

Design in all cases: scale not given: direction of the effect not stated beside the values
The target in test [1] is Protein translocase subunit SecA (Escherichia coli (strain K12)) (UniProt P10408). In words: Assay to Identify E. coli SecA ATPase Inhibitors. In kind it is functional. As to conditions: 30 µM.
Test [2] has as its target T1, Ubiquitin-activating enzyme e1, putative (Leishmania donovani (strain BPK282A1)) (UniProt E9BSI1).
T1 sequence (whole entry): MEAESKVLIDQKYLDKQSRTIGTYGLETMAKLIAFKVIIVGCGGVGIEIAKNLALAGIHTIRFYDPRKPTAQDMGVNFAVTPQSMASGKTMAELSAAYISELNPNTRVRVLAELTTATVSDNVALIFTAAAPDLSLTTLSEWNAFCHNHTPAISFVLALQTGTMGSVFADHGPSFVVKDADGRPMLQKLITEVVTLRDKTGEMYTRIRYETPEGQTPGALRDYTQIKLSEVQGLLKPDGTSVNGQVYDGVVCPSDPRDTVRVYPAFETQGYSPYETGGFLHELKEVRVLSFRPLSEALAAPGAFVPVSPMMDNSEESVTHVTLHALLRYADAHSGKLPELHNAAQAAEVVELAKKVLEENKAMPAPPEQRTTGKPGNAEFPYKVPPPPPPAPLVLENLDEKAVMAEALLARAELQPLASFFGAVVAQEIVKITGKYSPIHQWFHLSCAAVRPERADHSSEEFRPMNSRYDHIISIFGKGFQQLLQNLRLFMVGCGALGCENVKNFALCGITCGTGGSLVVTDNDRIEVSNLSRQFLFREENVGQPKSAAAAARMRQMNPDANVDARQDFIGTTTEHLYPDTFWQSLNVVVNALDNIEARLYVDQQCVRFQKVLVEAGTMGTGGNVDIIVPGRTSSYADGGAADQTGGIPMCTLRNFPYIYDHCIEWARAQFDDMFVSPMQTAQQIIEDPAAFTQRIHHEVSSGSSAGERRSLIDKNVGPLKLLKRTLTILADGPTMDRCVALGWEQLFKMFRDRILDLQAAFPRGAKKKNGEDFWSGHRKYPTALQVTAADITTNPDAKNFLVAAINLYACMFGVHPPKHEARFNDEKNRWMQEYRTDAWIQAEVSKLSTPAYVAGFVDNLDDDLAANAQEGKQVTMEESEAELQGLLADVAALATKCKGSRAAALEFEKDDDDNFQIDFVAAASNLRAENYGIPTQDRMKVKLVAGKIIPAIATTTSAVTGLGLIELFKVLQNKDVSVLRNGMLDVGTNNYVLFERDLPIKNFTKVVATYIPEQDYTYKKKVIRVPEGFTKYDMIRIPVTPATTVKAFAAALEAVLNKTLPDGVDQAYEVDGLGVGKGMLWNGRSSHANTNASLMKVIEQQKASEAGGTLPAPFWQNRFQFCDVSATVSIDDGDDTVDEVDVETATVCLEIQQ
In words: Leishmania donovani Ubiquitin Activating Enzyme (LdE1). Format: functional. Particulars: 30 µM.

The target of test [3] is AMP-activated protein kinase, AMPK (Homo sapiens) (UniProt P54646+O43741+P54619+Q9UGJ0+Q9Y478+Q13131+Q9UGI9). In words: AMP-dependent Kinase enzyme assay. An in vitro enzyme assay that detects ADP turnover that is directly proportional to AMPK activity. This uses naive AMPK that is activated during the assay with MK-8722. Particulars: 30 µM. Format: functional.
The target of test [4] is Sialic acid-binding Ig-like lectin 9 (Homo sapiens) (UniProt Q9Y336). In words: Hs-Siglec9 ALPHAscreen SOP 20170721. Particulars: 10 µM. A general note: In Alpha technology, singlet oxygen from a donor bead excites a nearby acceptor bead.
The test system of another test is Trypanosoma cruzi. In words: Trypanosoma cruzi phosphomannomutase and mannose-1-phosphate guanylyltransferase assay. Format: functional. Particulars: 10 µM.
The target in test [5] is T2, Arginase-2, mitochondrial (Homo sapiens) (UniProt P78540).
T2 sequence (whole entry): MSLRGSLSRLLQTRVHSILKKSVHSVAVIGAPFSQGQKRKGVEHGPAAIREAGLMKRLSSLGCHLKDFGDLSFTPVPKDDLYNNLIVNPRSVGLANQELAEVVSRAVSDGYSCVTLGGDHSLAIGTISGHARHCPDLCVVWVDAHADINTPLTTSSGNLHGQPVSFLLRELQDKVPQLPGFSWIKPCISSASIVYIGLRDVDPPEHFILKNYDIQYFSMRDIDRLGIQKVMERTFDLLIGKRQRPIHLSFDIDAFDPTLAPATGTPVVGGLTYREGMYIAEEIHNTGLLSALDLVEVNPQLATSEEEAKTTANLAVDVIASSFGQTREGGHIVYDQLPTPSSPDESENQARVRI
In words: in vitro enzyme assay to detect the production of urea directly proportional to the activity of Arginase II. Note: in the data most compounds retested in dose-response had high values. Format: functional. Particulars: 33.3 µM.

Test [6] addresses T3, Proteasome subunit beta (Trypanosoma cruzi) (UniProt O96673).
T3 sequence (whole entry): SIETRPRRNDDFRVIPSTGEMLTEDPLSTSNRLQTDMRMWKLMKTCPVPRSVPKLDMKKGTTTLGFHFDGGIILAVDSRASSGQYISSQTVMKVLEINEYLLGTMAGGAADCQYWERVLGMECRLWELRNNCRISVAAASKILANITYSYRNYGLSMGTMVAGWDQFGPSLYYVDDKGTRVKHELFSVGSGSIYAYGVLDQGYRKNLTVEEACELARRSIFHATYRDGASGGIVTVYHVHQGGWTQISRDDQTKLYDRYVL
As to the kind of experiment: Trypanosoma cruzi proteasome chymotrypsin-like activity (TcProtChymo) assay. Note: in the data most compounds retested in dose-response had high values. Format: functional. Particulars: 9.37 µM.

For the next test, the species on record is Homo sapiens. In words: To identify inhibition of the IFN signalling (Jak-Stat) pathway via expression of an eGFP reporter gene under the control of an IFN-stimulated response element (ISRE) containing MxA promoter. In kind it is functional. As to conditions: 30 µM. (Reporter assays use an easily measured gene product as a stand-in for the process of interest.)

The target of test [7] is T4, Tyrosyl-tRNA synthetase, putative (Trypanosoma cruzi (strain CL Brener)) (UniProt Q4DSP6).
T4 sequence (whole entry): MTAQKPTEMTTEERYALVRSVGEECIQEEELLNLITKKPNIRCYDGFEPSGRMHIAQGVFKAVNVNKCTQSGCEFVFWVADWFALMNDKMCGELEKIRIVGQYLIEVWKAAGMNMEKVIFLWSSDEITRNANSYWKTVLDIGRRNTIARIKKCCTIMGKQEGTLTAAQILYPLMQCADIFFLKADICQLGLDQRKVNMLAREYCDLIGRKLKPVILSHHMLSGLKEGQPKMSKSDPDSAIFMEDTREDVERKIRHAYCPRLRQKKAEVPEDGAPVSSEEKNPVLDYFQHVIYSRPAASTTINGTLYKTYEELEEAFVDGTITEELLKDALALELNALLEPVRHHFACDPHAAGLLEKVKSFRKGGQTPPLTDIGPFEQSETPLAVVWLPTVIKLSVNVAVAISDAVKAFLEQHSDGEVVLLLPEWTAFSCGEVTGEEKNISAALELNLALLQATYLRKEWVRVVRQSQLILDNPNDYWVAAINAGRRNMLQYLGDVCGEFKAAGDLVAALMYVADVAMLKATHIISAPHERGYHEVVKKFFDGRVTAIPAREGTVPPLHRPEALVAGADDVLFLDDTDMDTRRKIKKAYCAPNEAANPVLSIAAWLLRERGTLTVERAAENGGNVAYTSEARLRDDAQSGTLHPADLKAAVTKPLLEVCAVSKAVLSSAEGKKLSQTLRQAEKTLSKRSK
As to the kind of experiment: Trypanosoma cruzi tyrosyl tRNA synthetase (TcYRS) _High Tyrosine SOP. Note: in the data most compounds retested in dose-response had high values. In kind it is functional. Particulars: 30 µM.

Test [8] concerns the target T4, Tyrosyl-tRNA synthetase, putative (Trypanosoma cruzi (strain CL Brener)). As to the kind of experiment: Trypanosoma cruzi tyrosyl tRNA synthetase (TcYRS) SOP. Format: functional. As to conditions: 30 µM.
In test [9] the target is Chromo domain-containing protein 1 (Saccharomyces cerevisiae (strain ATCC 204508 / S288c) (Baker's yeast)) (UniProt P32657). As to the kind of experiment: ScCHD-1 Enzyme Inhibition Assay. Note: in the data most compounds retested in dose-response had high values. In kind it is functional. Particulars: 30 µM.
Chain of Chromo domain-containing protein 1 (Saccharomyces cerevisiae (strain ATCC 204508 / S288c) (Baker's yeast)) (P32657 whole entry, the tested form may be a part): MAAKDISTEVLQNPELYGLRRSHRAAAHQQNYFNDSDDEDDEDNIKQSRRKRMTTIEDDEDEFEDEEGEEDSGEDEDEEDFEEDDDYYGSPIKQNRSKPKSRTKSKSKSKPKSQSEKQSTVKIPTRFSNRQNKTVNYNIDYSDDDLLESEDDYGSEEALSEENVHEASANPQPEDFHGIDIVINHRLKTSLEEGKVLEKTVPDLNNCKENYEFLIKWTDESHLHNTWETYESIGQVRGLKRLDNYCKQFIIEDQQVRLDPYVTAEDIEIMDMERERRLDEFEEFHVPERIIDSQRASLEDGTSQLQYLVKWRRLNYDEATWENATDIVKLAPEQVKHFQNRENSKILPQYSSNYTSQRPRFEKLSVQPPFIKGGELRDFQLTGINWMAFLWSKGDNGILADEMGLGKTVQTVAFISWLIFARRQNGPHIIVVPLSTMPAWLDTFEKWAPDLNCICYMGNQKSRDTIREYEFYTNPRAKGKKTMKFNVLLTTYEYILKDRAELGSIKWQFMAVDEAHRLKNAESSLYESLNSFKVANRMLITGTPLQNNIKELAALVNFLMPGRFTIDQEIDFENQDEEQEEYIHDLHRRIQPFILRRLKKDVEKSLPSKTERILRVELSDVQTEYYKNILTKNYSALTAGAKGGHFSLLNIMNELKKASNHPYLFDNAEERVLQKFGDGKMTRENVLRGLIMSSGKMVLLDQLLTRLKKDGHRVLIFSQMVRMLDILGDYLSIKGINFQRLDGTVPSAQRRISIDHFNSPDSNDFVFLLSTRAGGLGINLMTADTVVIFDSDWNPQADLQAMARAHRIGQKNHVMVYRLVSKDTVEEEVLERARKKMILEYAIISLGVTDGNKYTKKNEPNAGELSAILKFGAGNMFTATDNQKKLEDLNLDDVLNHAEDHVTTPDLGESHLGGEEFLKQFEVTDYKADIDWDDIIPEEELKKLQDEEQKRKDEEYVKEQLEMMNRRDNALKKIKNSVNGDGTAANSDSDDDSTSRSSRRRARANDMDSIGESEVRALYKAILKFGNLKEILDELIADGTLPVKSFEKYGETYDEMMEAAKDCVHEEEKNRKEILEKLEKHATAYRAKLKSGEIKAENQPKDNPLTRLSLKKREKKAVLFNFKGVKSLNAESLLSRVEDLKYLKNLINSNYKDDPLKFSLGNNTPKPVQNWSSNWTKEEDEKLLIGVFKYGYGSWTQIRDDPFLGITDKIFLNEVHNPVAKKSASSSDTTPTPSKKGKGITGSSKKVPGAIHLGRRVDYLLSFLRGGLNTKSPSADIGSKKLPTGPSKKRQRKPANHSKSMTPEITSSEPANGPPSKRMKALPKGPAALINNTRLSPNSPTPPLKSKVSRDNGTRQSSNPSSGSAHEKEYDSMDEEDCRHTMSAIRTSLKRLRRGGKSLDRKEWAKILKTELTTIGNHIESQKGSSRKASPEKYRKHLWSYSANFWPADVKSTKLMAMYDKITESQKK

Chain of Protein translocase subunit SecA (Escherichia coli (strain K12)) (P10408 whole entry): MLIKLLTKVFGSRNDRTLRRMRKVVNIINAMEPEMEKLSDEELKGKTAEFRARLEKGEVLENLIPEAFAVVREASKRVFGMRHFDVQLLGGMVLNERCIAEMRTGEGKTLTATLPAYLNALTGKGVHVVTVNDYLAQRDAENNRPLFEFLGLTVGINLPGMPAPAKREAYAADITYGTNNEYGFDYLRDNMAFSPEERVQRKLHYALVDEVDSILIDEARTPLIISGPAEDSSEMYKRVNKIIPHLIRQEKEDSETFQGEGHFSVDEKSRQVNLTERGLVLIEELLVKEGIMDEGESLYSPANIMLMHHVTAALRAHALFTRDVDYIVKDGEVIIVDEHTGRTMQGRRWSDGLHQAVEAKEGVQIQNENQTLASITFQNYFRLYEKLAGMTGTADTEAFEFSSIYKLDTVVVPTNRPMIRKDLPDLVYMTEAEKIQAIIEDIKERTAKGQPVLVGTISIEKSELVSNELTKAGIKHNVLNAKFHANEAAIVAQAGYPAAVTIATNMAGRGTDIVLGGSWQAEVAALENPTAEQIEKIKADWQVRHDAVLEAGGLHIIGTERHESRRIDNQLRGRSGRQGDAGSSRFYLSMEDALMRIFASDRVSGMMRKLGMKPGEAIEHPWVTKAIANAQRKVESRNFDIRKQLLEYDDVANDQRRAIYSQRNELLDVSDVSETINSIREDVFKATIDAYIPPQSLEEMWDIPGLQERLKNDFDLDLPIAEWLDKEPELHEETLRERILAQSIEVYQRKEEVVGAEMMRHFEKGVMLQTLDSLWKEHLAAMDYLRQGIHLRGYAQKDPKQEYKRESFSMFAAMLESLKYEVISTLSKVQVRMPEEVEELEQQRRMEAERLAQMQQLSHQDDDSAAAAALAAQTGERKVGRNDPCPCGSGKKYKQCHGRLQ
Chain of Sialic acid-binding Ig-like lectin 9 (Homo sapiens) (Q9Y336 whole entry): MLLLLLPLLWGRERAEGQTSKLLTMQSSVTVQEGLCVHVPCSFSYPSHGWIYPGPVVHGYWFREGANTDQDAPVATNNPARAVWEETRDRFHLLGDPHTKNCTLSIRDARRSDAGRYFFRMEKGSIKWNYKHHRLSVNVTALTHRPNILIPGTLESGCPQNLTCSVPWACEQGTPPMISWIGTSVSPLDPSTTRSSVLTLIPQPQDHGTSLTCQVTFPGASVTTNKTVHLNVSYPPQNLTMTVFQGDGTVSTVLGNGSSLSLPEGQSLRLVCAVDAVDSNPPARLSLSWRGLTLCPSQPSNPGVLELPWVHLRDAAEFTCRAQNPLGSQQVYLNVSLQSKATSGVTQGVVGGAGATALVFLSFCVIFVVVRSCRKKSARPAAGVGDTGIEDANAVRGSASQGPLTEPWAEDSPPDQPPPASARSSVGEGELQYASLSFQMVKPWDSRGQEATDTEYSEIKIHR

In the case of `CCN1CC2(CC1=O)CN(Cc1cnn(C)c1)CCN(C(C)=O)C2` (centres undefined), the Percent Effect was -7.25% in [1]; 8.11% in [2]; 4.66% in test [3]; -2.12% in test [4]; -2.34% in the test with Trypanosoma cruzi; -3.33% in test [5]. Further, the Percent Effect in test [6] was 10.4%; in the test filed under Homo sapiens it was -2.64%; in test [7] it was 5.94%; in test [8], 8.54%; in test [9] it was 2.03%.
As to `COc1ncc(NC(=O)Nc2cc(C)ccc2OC)cn1`, the Percent Effect in [1] is -9.27%; in test [2] it was 15.6%; in [3], -6.73%; in test [4], -2.77%; with Trypanosoma cruzi, 9.57%; in [5], 0.645%. Besides, the Percent Effect in [6] was 15.3%; in the test listed under Homo sapiens it was 10.7%; in test [7], 3.17%; in test [8] it was 11.5%; in test [9] it was -7.83%.
As for `O=C(NCc1ccncc1)N(Cc1ccccc1F)C1CC1`, the Percent Effect in test [1] was -6.03%; in test [2], 18.7%; in test [3] it was -7.25%; in test [4], 29.6%; in the test on Trypanosoma cruzi, 10.2%; in test [5], 51%. Also, the Percent Effect is 17.1% in [6]; 5.89% in the test listed under Homo sapiens; 2.73% in [7]; 16.1% in [8]; -6.63% in test [9].
On to `CC(C)[C@H](NC(=O)NC1CCS(=O)(=O)C1)C(=O)Nc1cccnc1` (some centres undefined), for which the Percent Effect in test [1] is 1.55%; in test [2] it was 9.33%; in test [3], -0.824%; in [4] it was -4.96%; in the test on Trypanosoma cruzi it was -3.34%; in [5], -8.28%. Moreover, the Percent Effect in [6] is 13.1%; in the test filed under Homo sapiens it was 17.4%; in test [7] it was 3.17%; in [8], 12.8%; in test [9], -7.36%.
As to `Cc1c(NC(=O)NCC(C)N2CCOCC2)cccc1OC(F)F` (centres undefined), the Percent Effect in test [1] is -4.46%; in [2], 8.11%; in test [3] it was 0.188%; in test [4], 0.607%; with Trypanosoma cruzi, 0.391%; in test [5] it was 2.5%. The Percent Effect was 8.03% in test [6]; -7.17% in the test listed under Homo sapiens; 14.8% in test [7]; -3.66% in test [8]; -5.4% in test [9].
With `CCS(=O)(=O)N1CCC(c2cc3n(n2)[C@@H](C(F)(F)F)C[C@@H](C)N3)CC1`, the Percent Effect in [1] is -3.21%; in test [2], 9.46%; in test [3], -29.7%; in test [4], -2.76%; with Trypanosoma cruzi, -4.15%; in test [5] it was 2.09%. In addition, the Percent Effect in test [6] was 4.37%; in the test filed under Homo sapiens, 11.3%; in test [7], -1.07%; in [8] it was 6.49%; in test [9], -7.22%.
For `CCOc1ccc(S(=O)(=O)NCc2cccnc2N(C)C)cc1`, the Percent Effect in test [1] is -2.65%; in [2] it was 27.9%; in test [3], -9.37%; in test [4], -4.06%; in the test on Trypanosoma cruzi, 7.08%; in [5], -5.7%. In addition, the Percent Effect was 7.29% in test [6]; 58.7% in the test filed under Homo sapiens; 7.39% in [7]; 26.6% in [8]; -5.96% in [9].
Regarding `CCc1ncncc1C(=O)N1CCN(Cc2ccco2)CC1`, the Percent Effect in [1] was -3.87%; in [2], 0%; in [3], 2.99%; in test [4] it was -2.08%; in the test with Trypanosoma cruzi, -4.2%; in test [5], 3.24%. Moreover, the Percent Effect in [6] was 0.592%; in the test listed under Homo sapiens, 4.36%; in test [7], -3.45%; in test [8], -11.1%; in [9] it was 2.25%.
Take `Cc1noc(C)c1CN1CC[C@@H](OCC2CC2)[C@@H](Cc2ccccc2)C1`: the Percent Effect in [1] was -3.38%; in test [2], 13.3%; in [3], 8.95%; in test [4], -2.52%; in the test with Trypanosoma cruzi, 3.15%; in [5], 1.63%. In addition, the Percent Effect in test [6] is 14%; in the test listed under Homo sapiens, 1.91%; in test [7], 5.32%; in [8], 14.1%; in [9], -5.06%.
